High-throughput results as filed in PubChem BioAssay.
TRHR agonist-1: qHTS for Small Molecule Agonists and Allosteric Enhancers of Human TRH Receptor: Primary Screen for Agonists. hit rate 0.18% among 360,000. TRHR cells, calcium flux fluo-8, FDSS agonist mode. AID 493084, 2011. activation, % at 2 µM. Thyrotropin-releasing hormone receptor (Homo sapiens), P34981; in the data active means activation above about 30%
Target sequence (P34981 whole entry, looked up): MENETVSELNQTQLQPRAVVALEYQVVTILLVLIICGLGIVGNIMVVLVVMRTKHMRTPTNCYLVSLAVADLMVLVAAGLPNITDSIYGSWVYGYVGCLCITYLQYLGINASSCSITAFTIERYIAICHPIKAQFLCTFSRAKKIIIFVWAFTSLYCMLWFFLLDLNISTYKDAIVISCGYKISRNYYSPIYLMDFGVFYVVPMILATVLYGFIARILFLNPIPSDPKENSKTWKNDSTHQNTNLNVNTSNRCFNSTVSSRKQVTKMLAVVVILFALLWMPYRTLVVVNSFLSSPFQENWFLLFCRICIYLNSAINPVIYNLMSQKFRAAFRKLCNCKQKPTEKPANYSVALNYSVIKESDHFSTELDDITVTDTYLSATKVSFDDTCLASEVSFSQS
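TRHR-expressing cells, plated overnight in medium with 10% serum, were loaded with fluo-8 calcium dye at room temperature. After a 10 s baseline, library compound was pin-added and calcium release was recorded kinetically (ex 480/em 530) as agonist response.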
TRHR enhancer-1: qHTS for Small Molecule Agonists and Allosteric Enhancers of Human TRH Receptor: Primary Screen for Enhancers; Thyrotropin-releasing hormone receptor (Homo sapiens), P34981; TRHR cells, fluo-8 calcium fluorescence, EC20 TRH enhancement; enhancement, % at 2 µM; hit rate 0.66% among 360,000; AID 493056, 2011; in the data active means enhancement above about 30%
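Enhancer read-out: after compound pinning and an initial kinetic agonist-mode read, an EC20 of TRH (10 nM final) was injected and fluo-8 calcium signal (Ex 480/Em 530) followed at 1 s/cycle for 100 cycles in TRHR-expressing cells.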
TRPV1 ag: HTS Assay for Compounds that Act as Agonists of the Vanilloid Receptor 1; AID 540275, 2011; hit rate 0.19% among 320,000; activation, % at 8.33 µM; TRPV1-expressing cells, Fluo-8 calcium influx, agonist mode; Transient receptor potential cation channel subfamily V member 1 (Homo sapiens), Q8NER1; in the data active means activation above about 80%; inconclusive means between about 30% and that limit
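Fluo-8 calcium influx in TRPV1-expressing cells, kinetic read (ex 480/em 520 nm). Compound added and read 3 min for agonist activity, followed by capsaicin at EC20 final and 2 min further read for enhancement.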
TRPML1 inh: qHTS for Inhibitors of the Human Mucolipin Transient Receptor Potential 1 (TRPML1). activity change, negative = inhibition, % (no concentration beside the values). AID 624415, 2012. hit rate 0.02% among 390,000. TRPML1-inducible cells, Ca2+ dye fluorescence, FDSS; stronger effect = lower value; inhibition of EC80 agonist-evoked calcium signal. Mucolipin-1 (Homo sapiens), Q9GZU1; in the data active means activity change below about -50%; inconclusive means between about -30% and that limit;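 further: stimulus is agonist 54-4 at its EC80 concentration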
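TRPML1-DL cells, Tet-induced overnight (~16 h, 37 °C) at 1,500 cells/well, were loaded with Ca8 no-wash dye plus quencher for 45-90 min at room temperature. Compounds were pinned during FDSS kinetic reading; agonist 54-4 at EC80 (4 uM final) then added.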
TRPML1 ag: qHTS for Agonists of the Human Mucolipin Transient Receptor Potential 1 (TRPML1) | TRPML1-expressing cells, Ca2+ dye fluorescence, FDSS | hit rate 0.12% among 410,000 | Mucolipin-1 (Homo sapiens), Q9GZU1 | activation, % (no concentration beside the values); in the data active means activation above about 50%; inconclusive means mostly about 30% to 49%
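Tet-induced TRPML1-DL cells, 1,500 per well, cultured overnight, were loaded with a no-wash Ca2+ dye for 45–90 min. Calcium fluorescence was recorded on the FDSS for 110 s after compound addition, before the EC80 agonist (4 uM 54-4) was added.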
TRPV1 potentiator: HTS Assay for Compounds that Act as Potentiators of the Vanilloid Receptor 1; potentiation, % at 8.33 µM; hit rate 0.02% among 320,000; AID 540277, 2011; TRPV1-expressing cells, Fluo-8 calcium influx, capsaicin EC20 potentiation; Transient receptor potential cation channel subfamily V member 1 (Homo sapiens), Q8NER1; in the data active means potentiation above about 80%; inconclusive means between about 30% and that limit
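TRPV1-expressing cells were cultured overnight at 35.5C and loaded with Fluo-8 calcium dye for 40 to 90 min at room temperature. After a 10 s baseline, compound was added and calcium influx was read kinetically for 3 min (ex 480/em 520 nm).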
TRHR enhancer-2: qHTS for Small Molecule Agonists and Allosteric Enhancers of Human TRH Receptor: Confirmation Screen for Enhancers | AID 493076, 2011 | 970 tested, under 10 active | TRH receptor cell assay, enhancer confirmation qHTS | shares compounds with TRHR enhancer-1 | activity change, negative = inhibition, % at 46.1 µM;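 further: compound effect scored on response to added TRH at EC20 of 10 nM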
TRHR agonist-2: qHTS for Small Molecule Agonists and Allosteric Enhancers of Human TRH Receptor: Confirmation Screen for Agonists. AID 493078, 2011. Potency, µM (titrated, usually from 46.1 µM), hits mostly activators. hit rate 8% among 970. TRHR-expressing cells, agonist activation read-out. shares compounds with TRHR enhancer-1; further: nearly all actives have a fitted effect of over 75% in size
A number is an active result; n = inactive; u = inconclusive; x = no result shown. Hits are enriched below; roughly 0.96% of the tested compounds scored in any of these assays. Unless noted, the call rests on the fitted dose curve; in most records, active means well fitted curve in the direction sought with a large enough effect; inconclusive means small, poorly fitted or top-dose-only effect, or another doubt; inactive means no such curve, though single readings can be large; an effect the other way counts as inactive or inconclusive.

SMILES	TRHR agonist-1	TRHR enhancer-1	TRPV1 ag	TRPML1 inh	TRPML1 ag	TRPV1 potentiator	TRHR enhancer-2	TRHR agonist-2
COC(=O)c1ccc(NC(=O)c2ccc3nc(C)sc3c2)cc1	n	n	n	n	n	n	x	x
CNc1ccc(/C=C2\C=Cc3ccccc32)cc1I	x	x	x	x	n	x	x	x
CN(C)c1ccc(/C=C/c2cc[n+](C)cc2)cc1	n	n	n	n	n	n	x	x
Cn1c(=O)c2sccc2n2c(CCCC(=O)NCc3cccnc3)nnc12	n	42	n	n	n	n	n	n
O=C(CCCOc1ccc(Cl)cc1)N1CCCCCC1	n	n	u	n	n	n	x	x
CC(=O)NC(Cc1ccc(I)cc1)C(=O)NCC(N)C(=O)c1ccccc1 (stereo not given)	x	x	x	x	n	x	x	x
O=C(CSc1nc2ccccc2s1)N1c2ccccc2Sc2ccc(C(F)(F)F)cc21	n	58	n	n	n	n	n	n
CCOc1cc(/C=C(/C#N)C(=O)Nc2ccc(O)cc2)cc(Br)c1O	40	n	n	n	n	n	n	21µM
O=C(N/N=C/c1cc(Cl)cc(Cl)c1O)c1ccncc1	40	n	n	n	n	n	u	21µM
CC(=O)Nc1ccc(N(C(=O)c2ccco2)C(C(=O)NC2CCCC2)c2ccc(N(C)C)cc2)cc1 (stereo not given)	n	n	n	n	n	n	x	x
O=C(C[n+]1cccc2cccc(O)c21)c1ccc2ccccc2c1	x	x	x	x	n	x	x	x
O=C(COC(=O)c1c2c(nc3ccccc13)/C(=C/c1cccc([N+](=O)[O-])c1)CCC2)NC1CCS(=O)(=O)C1 (stereo not given)	n	42	n	n	n	n	n	n
COc1ccc(CN(C)C(=O)C2CC(=O)N(c3ccc4c(c3)OCCO4)C2)c(OC)c1 (stereo not given)	n	65	n	n	n	n	n	n
CN(C)C(=O)c1ccc(NS(=O)(=O)c2ccc3c(c2)OCCO3)cc1	n	66	n	n	n	n	n	n
CC(=O)c1c(C)[nH]c(C(=O)CN2CCN(S(=O)(=O)c3ccccc3[N+](=O)[O-])CC2)c1C	n	45	n	n	n	n	n	n
O=C(Nc1cccc(Nc2ccccc2)c1)c1cnn2c1NC(=C1CC1)C=C2C(F)F	x	x	x	x	n	x	x	x
Cc1cc(-c2nnc(SCCC(=O)Nc3ccccc3)o2)no1	n	n	n	n	n	n	x	x
COc1cc(C(=O)NC2CCCC2)c(Br)c(OC)c1OC	n	49	n	n	n	n	n	n
COc1nc(-c2ccccc2)ccc1-c1noc(-c2cccnc2)n1	n	46	n	n	n	n	n	n
Cc1ccc(S(=O)(=O)N2CCN(c3nc(-c4ccnnc4)nc4ccccc34)CC2)cc1	x	x	x	x	n	x	x	x
O=C(CNS(=O)(=O)c1ccc2ccccc2c1)OCc1csc(-c2ccccc2)n1	n	n	n	n	n	n	x	x
COc1ccc(CNC(C)C2COc3ccccc3O2)c(OC)c1 (stereo not given)	n	n	n	n	n	n	x	x
C(=Nc1cnc2ccccc2c1)c1ccnc2ccccc12	x	x	x	x	n	x	x	x
O=[N+]([O-])c1cc([N+](=O)[O-])c(Oc2c(F)cccc2F)cc1NN1CCCCC1	n	n	u	n	n	n	x	x
O=C(CCc1nc2ccccc2c(=O)[nH]1)Nc1cc(Cl)ccc1N1CCCC1	n	47	n	n	n	n	n	n
CNC(=O)COc1ccccc1C(=O)Nc1ccccc1	x	x	x	x	n	x	x	x
